Results as given in the supplement of paper PMC6555819.

Each sequence was assayed on VDR:RXRa (NR concentration 270 nM, RXRa partner concentration 90 nM) (assay: PBM binding z-score (relative to random genomic background probes); higher = stronger binding; sequences stand for … in GC…GCGATTGACAGCGTAGAATGAAGG).
Method: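 Protein-binding microarray (Agilent 4x180K custom design, double-stranded 60-nt probes: 5' GC cap, 34-nt variable region, 24-nt constant primer region; full probe sequence given). Purified or IVT nuclear receptor:RXRα heterodimers (3:1 NR:RXRα, mostly 270:90 nM) or homodimers were incubated for 1 h in PBS with 2% milk and no ligand, then detected with Alexa488 antibodies. Fluorescence from o1-orientation probes (~5 replicates averaged) was converted to z-scores against 500 random hg19 background probes. Variable regions are seed direct-repeat (DR0–DR5) sites, all their single-nucleotide variants and half-site ablations.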

Row | Sequence | PBM binding z-score
1 | ACTCGGAGGACAAAGGTCCGAGCTACGCCAGTGA | -0.323
2 | TCTTGTAGATCAACAGGAGGTCAAGAAAGATCGA | 3.14
3 | GCTACTAGGTCAACTGATGGTCAGCTAAAGCTCG | 1.79
4 | CACACTAGGTCAAGGTCAAAGTCGGTTTGTGCCA | 5.17
5 | ATCGAAAGGTCGACGAGGTTAGTATACACCGTTT | 6.41
6 | GCTAGTTGGTCATTAAAAGGTCACACACCGGTCG | 4.42
7 | ACTAGTTGGTCAGCTGAGGTCACTCACAATTCGG | 3.95
8 | TCTTGTAGTTCAATAGAGGTTAAGAAAGTGCGCT | 3.41
9 | CTGGAAAGGTCGGTTGAGGTGAGTATACGGATAA | 2.15
10 | ATATGTAGGTTATCGGGTCATTCTGTTTGCGCAT | 3.82
11 | CTACCAACGTGAACAAGGTCGTTGATTACTATTC | 2.05
12 | TCTCGGAGGACACGAAGGTCAGAGCGTTCCAGAG | 2.42
13 | CCTGCTAGGTCAATGATCAGCTAAAGCAGCTCGC | 0.447
14 | ACTATTAGTTGACTTAGGGCACCCGATACGACGC | 0.0637
15 | ATCGCAAGGTCGAGGTGAGTATAGAGAAAGGGAA | 1.43
16 | TGAATAAGGTTATAAGATCAGGGAACGTTGCAAA | 0.743
17 | TTGAGTAGGTTACCAATGGGGCATTCAGCTTTCT | 0.365
18 | AGAATGAGGTTACCACAGATCAGGGAAACGCTTG | 1.23
19 | CAAACTAGTTCACGAAAGGTCAAAGTCGAATGAC | 6.33
20 | CAAACTAGCTCACCGGAAGGTCAAAGTCCGCATG | 2.8

Row | Sequence | PBM binding z-score
21 | CCGACTGGGGCAGAAAGTTTACCATACCATCCGG | 0.484
22 | AGTCAAAATTCAGGACGAGGTAACGTAAAGCACG | -0.107
23 | TCTTGTAGATCAACAGTAGGTTAAGAAAGATCGA | 0.333
24 | CGTCCAAGGTCAGCAGGACAGTGAAAGCGACGTG | 2.42
25 | ATCTCTAGGTTAAGTTCAGTGAAAGATCGATAGA | 2.37
26 | TCTAGTAGGTTAGTCGGGGCATTCAGCCAACATA | 2.68
27 | ATCTCTGGGTAAAGATAGTTCAGTGAATGCAAAT | 0.896
28 | GCTGGTAGATCAAGGTTAAGAAAGACTAAGCTAA | 0.201
29 | GCTCGGAGGACTAGGTCAGAGCTTTGTCCGTAGA | -0.562
30 | ATCGAAGGGTCGTGAGGTGAGTATACAGAAAGGC | 2.38
31 | GCTGCTAGGTCAGCTTGGTCAGCTAACGGGTACG | 0.54
32 | ATCGAAAGGTCGAGGTGAGTAAAGAGAAAGGGAA | 2.25
33 | AATACAGGGTCAATAGGCCAGAGTAGGTACGAAT | 3.64
34 | CTCGAAACGTCGTGCTCAGGTGAGTATACCAAAC | -0.365
35 | CGTCCAAGGTCAGCAGGTCAGCGAAAGCGACGTG | 4.26
36 | TGAATGAGGTTGTAAGATCAGGGAACGTTGCAAA | -0.0386
37 | ATCTCTAGTTAAGACTCAGTTCAGTGAAGAACGC | 1.2
38 | CGTACTGGGCCATCAGGTCATTGATATCAACGTT | 1.97
39 | CCTTCTAGGTCAATGGTCAGCTAAAGCAGCTCGC | 1.16
40 | ATCTCTAGGCAACCAAGTTCAGTGAATGCCGAAC | 2.1
